# Screens: PubChem BioAssay, National Center for Advancing Translational Sciences (NCATS)
# Only some compounds are listed: those with a hit (about 8% of all), similar ones and a draw of the others.
# HCV inh: qHTS Assay for Inhibitors of Hepatitis C Virus (HCV); Huh7.5.1 HCVcc-Cre infection, luciferase reporter, 44 h; Potency, µM (titrated, usually from 41.8 µM), inactives show at the highest dose activity change, negative = inhibition, usual class: inhibitors; hit rate 3.4% among 340,000; AID 651820, 2012; active = well fitted inhibition curve with a large enough effect; inconclusive = small, poorly fitted or top-dose-only effect, or another doubt; inactive = no such curve, though single readings can be large or run the other way; note: potency is the fitted concentration of half-maximal effect; % is set by controls: 0 for no effect and ±100 for the full control effect
#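 Cells seeded at 1,000/well and cultured 4 h, then compounds added followed by HCVcc-Cre virus (~0.5 moi). After 44 h further culture, luciferase substrate was added, plates held 15 min at room temperature, and luminescence read for 15 sec.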
# LASV entry inh: qHTS for Inhibitors of binding or entry into cells for Lassa Virus. Lassa virus pseudotype entry inhibition, cell reporter. hit rate 1.2% among 300,000. Potency, µM (titrated, usually from 37.9 µM), without a hit: at the top dose activity change, negative = inhibition, usual class: inhibitors; calls by dose curve; tested in HEK293 cells; note: potency is the fitted concentration of half-maximal effect; % is set by controls: 0 for no effect and ±100 for the full control effect; nearly all actives have a fitted effect of over 50% in size
# FMDV inh: High Throughput Screening for Foot and Mouth Disease Virus Antivirals | FMDV antiviral cell-based qHTS | Potency, µM (series often up to 57.9 µM), without a hit: at the top dose activity change, negative = inhibition, most hits filed as inhibitors | hit rate 1.2% among 410,000; calls by dose curve; tested in HEK293T cells; note: read-out not given here; potency is the fitted concentration of half-maximal effect; % is set by controls: 0 for no effect and ±100 for the full control effect; nearly all actives have a fitted effect of over 45% in size
# SARS PLP yeast: qHTS of Yeast-based Assay for SARS-CoV PLP. hit rate 0.19% among 330,000. S. cerevisiae expressing SARS-CoV PLpro, growth rescue. Potency, µM (titrated, usually from 32.9 µM), for inactives: at the top dose activity, positive = growth rescue, hits mostly activators; calls by dose curve; note: potency is the fitted concentration of half-maximal effect; 0% is about no effect; nearly all actives have a fitted effect of over 55% in size
# HCMV inh: qHTS Assay for inhibitors of the human cytomegalovirus (HCMV); activity change, negative = inhibition, % at 57.5 µM; HFF cells, HCMV-luciferase reporter, 72 h; hits give low values; hit rate 4.5% among 410,000; in the data active = activity change below about -60%; inconclusive = no clear call, values can overlap the other calls; inactive = above about -39%; note: % is set by controls: 0 for no effect and ±100 for the full control effect
#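 After 16 h attachment at 37C, HFF cells received test compound and HCMV-luciferase (1 PFU/cell); reporter luminescence read 72 h later, data normalized against buffer-only and known inhibitor Salinomycin.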
# MARV entry inh: qHTS for inhibitors of binding or entry into cells for Marburg Virus | Marburg virus pseudotyped entry inhibition, cell reporter | Potency, µM (series often up to 37.8 µM), without a hit: at the top dose activity change, negative = inhibition, hits mostly inhibitors | hit rate 1.8% among 300,000 | AID 540276, 2011; calls by dose curve; tested in HEK293 cells; note: potency is the fitted concentration of half-maximal effect; % is set by controls: 0 for no effect and ±100 for the full control effect
# Active calls of the source: *; ? = inconclusive; . = not tested or not shown; + = active, no number; [ ] = another dose, or the depositor's remark.
SMILES,HCV inh,LASV entry inh,FMDV inh,SARS PLP yeast,HCMV inh,MARV entry inh
COc1cc2c(cc1OC)-c1c(OC)c(OC)cc3ccnc(c13)C2=O,?,?,?,-3%,-95*,?
O=C(CCCOc1cccc(Br)c1)NCCOc1ccccc1,-6%,.,10%,-9%,20,7%[46.1 µM]
COc1cc(CNC(C)c2ccccc2)cc(Br)c1OCc1ccc(F)cc1 (stereo not drawn),22µM*,?,-30%,-5%,?,3.5µM*
O=C(CCn1c2c(c3ccccc31)CCCC2)NNC(=O)c1ccc([N+](=O)[O-])cc1,?,-12%,-21%,-7%,-10,-4%
O=C(COc1ccccc1[N+](=O)[O-])Nc1cccc(Cl)c1N1CCOCC1,?,?,40µM*,?,-39,?
O=C(N/N=C/c1c[nH]c2ccccc12)c1cc(-c2ccc(-c3ccccc3)cc2)n[nH]1,-26%,-16%,?,-2%,-74*,?
COc1cccc(-c2nc(CS(=O)(=O)CC(=O)Nc3ccccc3Cl)c(C)o2)c1,13µM*,-4%[46.1 µM],-20%,?,-24,-28%[46.1 µM]
COc1cc(/C=N/Nc2nc(-c3ccc(S(=O)(=O)N(C)C)cc3)cs2)ccc1O,?,.,35µM*,1%,-65*,.
Cc1oc(C)c2c(=O)cc(-c3ccc4c(c3)OCO4)cc(OC(=O)c3cccc(Br)c3)c12,.,23%[46.1 µM],0%,.,6,7%[46.1 µM]
COc1ccc(/C=C/C(=O)NCC2Cc3cc(Cl)cc(-c4ncccn4)c3O2)cc1 (stereo not drawn),.,.,0%,.,.,.
CCCCCNC(=O)C(c1ccccc1)n1c(=O)c(-c2cc3ccccc3[nH]2)nc2ccccc21 (stereo not drawn),.,.,-7%,.,3,.
O=C(c1ccc2c(=O)n3c(nc2c1)CCCCC3)N1CCN(c2ccccc2)CC1,23%,-13%,-13%,1%,-16,1%[46.1 µM]
CC1CN(c2ncnc3c2c(-c2ccccc2)cn3-c2ccc(F)cc2)CC(C)O1 (stereo not drawn),10µM*,?,?,-21%,8,?
CCOc1cccc2sc(N(CCN(C)C)C(=O)c3cc4ccccc4cc3OC)nc12,14µM*,.,-13%,-4%,-39,.
CCOc1ccc(-c2cc(C(=O)N/N=C/c3cccnc3)c3ccccc3n2)cc1,-25%,?,-11%,-6%,-16,?
O=C(c1ccco1)N1N=C(c2ccc(Br)cc2)CC1(O)C(F)(F)F (stereo not drawn),?,?,?,3%,?,10µM*
O=C(NN=C1CCCC1)c1[nH]c2ccc(Br)cc2c1-c1ccccc1,-11%,?,-13%,0%,-91*,8.9µM*
O=C(NCCCN1CCCC1=O)c1cc2nc(-c3ccco3)cc(C(F)(F)F)n2n1,-7%,1%,10%,22µM*,-1,2%[46.1 µM]
CCCCn1c(O)c(N=NC(=O)c2ccccc2NS(=O)(=O)c2cccs2)c2ccccc21,-6%,?,-4%,-10%,19,8%
CC(=O)c1ccc(Nc2cc(C)nc3ccccc23)cc1,?,?,8%,-5%,?,2.8µM*
O=C(O)c1ccc(Nc2ncnc3c2cnn3Cc2ccccc2)cc1,19%,0%,-2%,-4%,105,3%[46.1 µM]
COc1ccc(Cn2cnc3c(N)c(C)c(C)cc32)cc1,-30%,0%,-5%,1%,?,23%[46.1 µM]
Cc1ccc(NC(=O)c2cc([N+](=O)[O-])ccc2N2CCOCC2)cc1S(=O)(=O)N1CCOCC1,.,-16%,-17%,2%,10,?
COC(=O)c1ccc2c(=O)n(Cc3ccc4c(c3)OCO4)c(=S)[nH]c2c1,3%,.,-14%,-2%,-37,.
COc1c(C)cc(C(=O)C2CCCN(Cc3cccc(O)c3)C2)cc1C (stereo not drawn),13µM*,.,0%,?,15,.
SMILES,HCV inh,LASV entry inh,FMDV inh,SARS PLP yeast,HCMV inh,MARV entry inh
Cc1ccccc1C(=O)N1CCC(C(=O)Nc2ccc(S(=O)(=O)N3CCCCC3)cc2)CC1,13µM*,?,?,3%,-9,-30%
Cc1cccc2cc(CN(Cc3cccs3)S(=O)(=O)c3ccc4c(c3)OCCO4)c(=O)[nH]c12,?,?,-5%,10%,-84*,-27%
COc1ccc(NC(=O)CCS(=O)(=O)c2ccccc2Cl)cc1S(=O)(=O)Nc1ccc(Cl)cc1,13µM*,.,28%,10%,-21,.
COc1ccc(C(C)=O)cc1COC(=O)c1ccc2c(c1)OCCO2,11µM*,.,-16%,2%,-15,.
Cc1cccc(Nc2ccccc2C(=O)O)c1C,2%[8.37 µM],?,-14%,-6%,-63*,13%
O=[N+]([O-])/C=C/c1cc2ccccc2[nH]1,-7%,.,?,-7%,3,.
O=C(NCc1ccc(Cl)c(Cl)c1)O[C@H]1CC[C@@]23CCCN2C(=O)CCC[C@H]3[C@H]1Cc1ccccc1,.,.,.,.,-5,.
COc1cccc(NC(=O)c2ccc(-c3nc(COc4ccc(C)cc4)c(C)o3)cc2)c1,.,?,0%,.,17,.
CC(C)n1c(SCC(=O)Nc2nc3c(s2)CCCC3)nc2c1c(=O)n(C)c(=O)n2C,-3%,?,25µM*,4%,-60*,?
CC(=NNC(=S)N1CCCC1)c1ccccn1,.,.,14%,.,-99*,.
Cc1cccc(Oc2ccc(N)cc2)c1,?,-1%,0%,13%,61,23%
Cc1cccc(-n2nc(C)c(C(=O)N3CCN(c4ccccc4)CC3)c2-n2cccc2)c1,.,-12%[46.1 µM],?,.,+,.
C/C(=N\NC(=O)c1cc(C)nc2ccccc12)c1ccncc1,14%,-15%[46.1 µM],-6%,-3%,6,?
CC1(C(=O)N2CCN(c3ccccc3)CC2)CC1(Cl)Cl (stereo not drawn),6%,3%[46.1 µM],-10%,1%,-21,-6%[46.1 µM]
c1ccc(OCCCc2nc(-c3ccccn3)no2)cc1,-7%,3%,4%,-8%,-106*,-9%
CCC1CN(CCNC(=O)c2scc3c2OCCO3)Cc2cc(OC)ccc2O1 (stereo not drawn),.,.,27%,.,.,.
CC(C)(C)C1=CC(=O)C(N2CCOCC2)=CC1=O,-11%,13µM*,?,-14%,63,?
CCN(CC)CCNC(=O)c1c(C)n(-c2ccccc2)c2cc(Br)c(OC)cc12,?,7.3µM*,-20%,7%,-11,?
COc1ccc(N=C2NC(=O)/C(=C\C=C\c3ccco3)S2)cc1,-9%,?,8%,-1%,-13,?
O=C(O)C[C@H](NC(=O)COc1ccc(Cl)cc1Cl)C(=O)O,.,.,.,.,.,1%
Cc1c([C@@H]2Nc3ccccc3NC3=C2C(=O)CC(C)(C)C3)cnn1C,.,.,.,.,.,2%
Cc1ccc(/C=C2\SC(=S)N(CCCC(=O)Nc3ccc(O)cc3)C2=O)cc1,-29%,?,-5%,0%,-95*,14%[46.1 µM]
CCOC(=O)Cn1c(=O)oc2cc(S(=O)(=O)Nc3cc(OCC)ccc3OCC)ccc21,18%,0%,-14%,-4%,58,?
CCc1ccc2[nH]c(=O)c(CN(Cc3ccccc3)C(=O)Nc3ccccc3OC)cc2c1,2.5µM*,-20%,-17%,-3%,?,?
Cc1cccc2c1cnn2C(=O)CCC(=O)NCC(C)c1ccccc1 (stereo not drawn),14%,.,0%,-3%,-26,.
